GLP-1R inv ag – GLP-1 receptor (human) inverse agonism; P43220; HEK293 GLP-1R CRE-luciferase, luminescence, 24 h; GLP-1R form is constitutively active; Potency, µM (highest dose often 38.3 µM), for the others: at the top dose activity change, negative = inhibition, most hits filed as inhibitors; hit rate 1.6% among 410,000; AID 624417; note: % is set by controls: 0 for no effect and ±100 for the full control effect; nearly all actives have a fitted effect of over 55% in size
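Readout was luciferase luminescence, measured 12 min after detection reagent at room temperature. Beforehand, GLP-1R reporter HEK293 cells had sat 12 h, then received compounds for 24 hr at 37 deg C.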
HEK293 tox – cytotoxicity in counter-screen for GLP-1R inverse agonists; hit rate 0.13% among 410,000; HEK293 cAMP-luciferase reporter cells, luminescence, 24 h; Potency, µM (series often up to 38.3 µM), for inactives: top-dose activity change, negative = inhibition, actives largely listed as inhibitors;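 note: loss of luciferase light is scored as toxicity; % is set by controls: 0 for no effect and ±100 for the full control effect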
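MLSMR compounds, 24 hr on cells at 37 deg C/5% CO2; luminescence after luciferase reagent (12 min RT). Inhibition counted as the undesired cytotoxic outcome.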
RORgamma inh – ROR gamma (mouse) transcription inhibition | P51450 | Drosophila S2 Gal4-RORgamma UAS-luciferase reporter, 20 h | Potency, µM (doses to about 53.6 µM), without a hit: at the top dose activity change, negative = inhibition, hits mostly inhibitors | hit rate 5.4% among 310,000 | AID 2551; note: % is set by controls: 0 for no effect and ±100 for the full control effect; nearly all actives have a fitted effect of over 60% in size
Target sequence (P51450 whole entry, looked up, the tested form may be a part): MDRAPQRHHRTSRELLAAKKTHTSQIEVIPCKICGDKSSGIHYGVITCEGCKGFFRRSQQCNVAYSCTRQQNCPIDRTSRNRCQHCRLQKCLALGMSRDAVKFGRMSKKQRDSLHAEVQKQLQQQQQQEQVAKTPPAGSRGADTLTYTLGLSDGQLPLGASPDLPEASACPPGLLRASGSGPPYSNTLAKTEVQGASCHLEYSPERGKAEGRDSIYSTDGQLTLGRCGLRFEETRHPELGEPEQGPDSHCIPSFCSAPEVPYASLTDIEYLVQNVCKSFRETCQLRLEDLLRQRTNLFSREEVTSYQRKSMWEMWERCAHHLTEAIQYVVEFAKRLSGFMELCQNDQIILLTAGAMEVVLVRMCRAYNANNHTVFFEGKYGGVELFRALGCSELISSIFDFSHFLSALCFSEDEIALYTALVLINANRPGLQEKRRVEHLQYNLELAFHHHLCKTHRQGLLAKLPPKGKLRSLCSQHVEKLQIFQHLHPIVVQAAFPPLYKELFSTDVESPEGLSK
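Stable Schneider cell line, Gal4 DNA-binding domain fused to ROR gamma, UAS-luciferase. Cmpd 1 hr RT → CuSO4 700 uM final → 20 hr RT → luciferase reagent 10 min → luminescence.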
Gal4-VP16 FLuc – Gal4-VP16 reporter inhibition counter-screen; Potency, µM (doses to about 53.6 µM), inactives show at the top dose activity, negative = inhibition, usual class: inhibitors; Drosophila S2 Gal4-VP16 UAS-luciferase, luminescence, 20 h; hit rate 3.5% among 310,000;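 note: Gal4-VP16 expression switched on by copper sulfate through the metallothionein promoter; % is set by controls: 0 for no effect and ±100 for the full control effect; nearly all actives have a fitted effect of over 50% in size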
GLP-1R agonist – GLP-1 receptor (human) agonism; P43220; HEK293 GLP-1R CRE-luciferase, luminescence, 4-6 h; cells express a hypersensitive GLP-1R form; Potency, µM (highest dose often 45.6 µM), for inactives: top-dose activation, usual class: activators; hit rate 0.007% among 380,000; AID 624172; note: % of control where 0% means no effect
The depositor's hits bear a star; ? = inconclusive; . = no result shown; [ ] = remark or other dose. Only some compounds are listed: those with a hit (about 5.9% of all), similar ones and a draw of the others. Calls come from the whole dose curve; as a rule, active = well fitted curve in the direction sought with a large enough effect; inconclusive = small, poorly fitted or top-dose-only effect, or another doubt; inactive = no such curve, though single readings can be large; an effect the other way counts as inactive or inconclusive. Potency is the fitted concentration of half-maximal effect.

SMILES	GLP-1R inv ag	HEK293 tox	RORgamma inh	Gal4-VP16 FLuc	GLP-1R agonist
CCCC(=O)N(CCc1ccc(OC)cc1)Cc1nc2ccccc2c(=O)[nH]1	16.1%	-15.5%	10µM*	?	-0.4%
CCOc1ccccc1NC(=S)N1CCC(c2nc3ccccc3o2)CC1	-26.3%	-15.4%	11.2µM*	?	-5.3%
CC(=O)Nc1ccc(NC(=O)C(Cc2ccccc2)N2Cc3ccccc3C2=O)cc1 (centres undefined)	3.1%	4.1%	.	.	.
CCN(CC)c1ccc(C(=O)N/N=C/c2ccccc2OC(F)F)cc1	?	-10.4%	2.51µM*	?	3.2%
CCN=C1NN=C(c2ccc(C)cc2)CS1	-7.9%	?	11.2µM*	?	2.5%
O=C(NCc1cccnc1)/C(=C\c1ccc(-c2ccc(Cl)c(Cl)c2)o1)S(=O)(=O)c1ccccc1	?	?	8.91µM*	5.62µM*	-34.4%
COc1cc2c(cc1OC)n(Cc1ccc([N+](=O)[O-])cc1)c(=O)n1nc(-c3ccccc3)nc21	-0.4%	-2.2%	.	.	.
Cc1ccc(CN(C(=O)COc2ccc(Cl)c(C)c2)C2CCS(=O)(=O)C2)o1 (centres undefined)	?	-2.1%	.	.	.
O=C(Nc1nc2ccccc2[nH]1)c1ccccc1OC(F)F	?	-0.5%	7.94µM*	10µM*	0.2%
Cc1ccn(CC(=O)N/N=C/c2cc([N+](=O)[O-])ccc2O)n1	-19.3%	3.9%[1.53 µM]	?	8.91µM*	-0.8%
CS(=O)(=O)c1ccc(-c2nnc(NC(=O)C3=COCCO3)o2)cc1	27.5%	-9.9%	.	.	-0.2%
O=C1CN(C(=O)c2cccc(Br)c2)C(c2ccccc2)c2cc(Cl)ccc2N1 (centres undefined)	?	-2.1%	.	.	.
c1ccc2c3c([nH]c2c1)[C@@H]1[C@H]2CC[C@H]([C@H]4CCCN[C@H]42)N1CC3	.	.	-0.3%[16.9 µM]	-2.6%[17 µM]	.
CCOC(=O)/C(=C/c1c2ccccc2cc2ccccc12)NC(=O)c1ccccc1	4.47µM*	17.5%	-0.3%	-5.1%	-2.4%
Cc1nc(SCC(=O)NCC2CCCO2)c2c3c(sc2n1)CCCC3 (centres undefined)	-21.9%	-9.1%	3.55µM*	12.6µM*	22.7%
Cc1ccnc(Nc2nc(-c3ccc(O)cc3)cs2)c1	-23.7%	-4.5%	3.16µM*	3.98µM*	1.8%
Cc1c(Cl)cccc1NC(=S)NC1CCCC1	?	-1.8%	4.47µM*	5.62µM*	-4.5%
C/C(=N\Nc1cc(N2CCCCC2)nc(C)n1)c1ccc(Br)cc1	10µM*	?	?	6.31µM*	10.8%
FC(F)(F)c1cccc(CNC(=S)Nc2ccccc2)c1	?	?	5.62µM*	-18.2%[10 µM]	8.7%
CCN(CC)S(=O)(=O)c1cccc(C(=O)N[C@H](C(=O)NCc2ccccc2F)C(C)C)c1	?	1.7%	6.1%	3.4%	-0.6%
COc1ccc(NC(=O)CC2C(=O)N(c3cccc(OC)c3)C(=O)N2Cc2cccnc2)cc1 (centres undefined)	11.1%	-9.6%	.	.	.
Oc1ccc(Br)cc1CNc1cnc2ccccc2c1	11.2µM*	-7.6%	?	-7.6%	-5.4%
CC(C)OC(=O)[C@@H]1CC[C@H](C)[C@@H](CCCCO)O1	.	.	6.1%	2.5%	.
Cc1ccc(N(Cc2ccccc2)C(=O)c2cccc(F)c2)cc1	?	-5.9%	-34.4%	-13.5%	14.3%
COc1ccc(CNc2nc(-c3ccco3)nn2S(=O)(=O)c2ccc3ccccc3c2)cc1OC	24.8%	-1.9%	.	.	.
SMILES	GLP-1R inv ag	HEK293 tox	RORgamma inh	Gal4-VP16 FLuc	GLP-1R agonist
C=CCC(C)(O)CCc1ccccc1 (centres undefined)	.	.	-15.8%	-2.6%	.
Cn1ncc2cc(NC(=S)NC(=O)c3ccccc3)ccc21	0.0%	-25.5%	10µM*	?	4.0%
Cc1ccc(N2CCN(C(=S)Nc3ccccc3C)CC2)cc1	8.3%	0.9%	10µM*	?	-6.0%
OCCNCc1cc(Br)ccc1OCc1ccc(Cl)cc1Cl	6.31µM*	?	0.0%	-4.0%	-27.0%
COc1coc(C(O)CN)cc1=O (centres undefined)	6.8%	-7.0%	45.0%	0.6%	1.1%
S=C(Nc1ccc(Nc2ccccc2)cc1)NC1CCCCCC1	5.01µM*	-7.6%	1.26µM*	?	4.7%
CC(C)C[C@H](NC(=O)CNC(=O)[C@H](C)NC(=O)[C@H](CC(C)C)NC(=O)[C@H](CCCNC(=N)N)NC(=O)[C@H](Cc1cnc[nH]1)NC(=O)[C@@H](NC(=O)[C@@H](N)C(C)C)[C@@H](C)O)C(=O)N[C@@H](CC(C)C)C(=O)N[C@@H](CO)C(=O)N[C@@H](CCCNC(=N)N)C(=O)N[C@@H](CO)C(=O)NCC(=O)NCC(=O)N[C@H](C(=O)N[C@H](C(=O)N[C@@H](CCCCN)C(=O)N[C@@H](CC(N)=O)C(=O)N[C@@H](CC(N)=O)C(=O)N[C@@H](Cc1ccccc1)C(=O)N[C@H](C(=O)N1CCC[C@H]1C(=O)N[C@H](C(=O)N[C@@H](CC(N)=O)C(=O)N[C@H](C(=O)NCC(=O)N[C@@H](CO)C(=O)N[C@@H](CCCCN)C(=O)N[C@@H](C)C(=O)N[C@@H](Cc1ccccc1)C(N)=O)C(C)C)[C@@H](C)O)C(C)C)C(C)C)C(C)C	.	.	-8.7%	-4.4%	.
O=C1OC2(c3cc(Br)c(O)c(Br)c3Oc3c2cc(Br)c(O)c3Br)c2c(Cl)c(Cl)c(Cl)c(Cl)c21	.	.	-31.2%	-22.8%	.
CCOC(=O)c1sc(NC(=O)c2sccc2C)cc1C	?	-16.0%	?	-5.5%	7.8%
Cc1cc(N2CCN(c3ccc([N+](=O)[O-])c4cccnc34)CC2)c2ccccc2n1	-2.9%	4.4%	12.6µM*	7.08µM*	0.3%
CCc1nnc(NC(=O)c2nc(S(=O)(=O)Cc3ccccc3)ncc2Cl)s1	?	-3.2%	11.2µM*	8.91µM*	-7.2%
CCSc1nnc(NC(=O)c2nc(S(=O)(=O)Cc3ccc(F)cc3)ncc2Cl)s1	?	-6.3%	?	11.2µM*	-5.7%
Cn1c(SCC(N)=O)nc2c([nH]c3ccccc32)c1=O	2.9%	6.9%	.	.	.
COc1cc(C=O)ccc1OCc1ccccc1Br	-9.3%	-12.5%	10µM*	11.2µM*	3.3%
O=c1[nH]cnc2c1cnn2Cc1ccccc1Cl	8.2%	-3.5%	-1.7%	-3.1%	12.6%
Clc1ccc(CN(Cc2ccccc2)C(c2cccs2)c2nnnn2C2CCCC2)cc1 (centres undefined)	?	3.4%	-81.2%	?	-2.7%
Cc1ccc2nc(NCCO)nc(-c3ccccc3)c2c1	59.8%	303.9%	-11.2%	-6.0%	6.9%
Fc1ccc(-n2cc(-c3ccccc3)c3c(NCCc4ccccc4)ncnc32)cc1	7.94µM*	3.3%	.	.	.
CC(C)c1ccc(S(=O)(=O)c2nnn3c2nc(N2CCCCC2)c2sccc23)cc1	15.5%	0.5%	.	.	.
NNC(=O)c1cccc(COc2cccc(Br)c2)c1	-0.9%	5.9%	12.6µM*	?	1.1%
S=c1[nH]nc(C2CCCCC2)n1/N=C/c1ccccc1	-18.6%	?	8.91µM*	?	11.3%
COc1cccc(C(=O)NC2=NC(c3ccccc3F)CC(=O)N2)c1 (centres undefined)	24.5%	8.1%	.	.	.
